This is one part of the list. No count for the full screen is at hand.
Molecular target: furin, P09958
Test: furin cleavage Z-score vs untreated control; higher = more cleavage, active = 3.5 or more, inactive = 1 or less, 8 variable residues between constant flanks
Summary of the method: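 Magnetic beads held 8-mer peptides by the N-terminus, each fused to a cDNA oligonucleotide, and purified furin was added for 7.5, 15 or 30 min. Released DNA was sequenced after PCR adapter tagging. The cleavage Z-score is the log count relative to furin-free reactions, lowess-adjusted and divided by median absolute deviation.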
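Further: purified furin at 1:10 enzyme:substrate in 50 mM HEPES pH 7.5.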

furin, P09958, sequence (P09958 whole entry): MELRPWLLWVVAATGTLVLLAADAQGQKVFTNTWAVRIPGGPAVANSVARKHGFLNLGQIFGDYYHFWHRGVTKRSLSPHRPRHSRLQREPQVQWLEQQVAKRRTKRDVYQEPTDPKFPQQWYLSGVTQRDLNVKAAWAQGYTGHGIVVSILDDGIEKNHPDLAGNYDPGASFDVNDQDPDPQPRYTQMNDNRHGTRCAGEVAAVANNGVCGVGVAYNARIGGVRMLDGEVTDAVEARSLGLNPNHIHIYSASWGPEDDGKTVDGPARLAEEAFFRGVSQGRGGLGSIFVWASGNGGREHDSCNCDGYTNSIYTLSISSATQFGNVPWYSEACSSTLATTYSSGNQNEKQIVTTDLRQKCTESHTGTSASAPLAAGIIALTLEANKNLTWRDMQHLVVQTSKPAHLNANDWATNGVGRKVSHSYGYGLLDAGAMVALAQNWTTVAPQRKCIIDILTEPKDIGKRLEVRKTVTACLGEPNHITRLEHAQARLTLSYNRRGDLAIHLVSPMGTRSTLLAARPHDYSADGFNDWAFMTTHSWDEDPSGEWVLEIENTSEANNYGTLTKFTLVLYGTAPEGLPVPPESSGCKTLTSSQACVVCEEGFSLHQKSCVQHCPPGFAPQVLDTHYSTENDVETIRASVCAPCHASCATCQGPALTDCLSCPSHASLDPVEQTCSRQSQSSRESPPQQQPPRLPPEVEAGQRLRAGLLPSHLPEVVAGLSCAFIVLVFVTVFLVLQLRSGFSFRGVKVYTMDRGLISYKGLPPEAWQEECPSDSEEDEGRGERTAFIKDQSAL

| Sequence | furin cleavage Z-score (7.5 min) | furin cleavage Z-score (15 min) | furin cleavage Z-score (30 min) |
| --- | --- | --- | --- |
| CADDDKIVGGAGNASASA [EK7] | -1.75 (inactive) | -1.15 (inactive) | -0.908 (inactive) |
| CASTGFTKVCAGNASASA [HC439] | 0.727 (inactive) | -0.241 (inactive) | 0.58 (inactive) |
| CAPISYANGSAGNASASA [HC396] | 0.358 (inactive) | -0.237 (inactive) | 0.768 (inactive) |
| CACEECSQHLAGNASASA [HC1680] | -0.324 (inactive) | -2.23 (inactive) | -0.379 (inactive) |
| CALHGRRRREAGNASASA [FS-456] | 12.8 (active) | 11.9 (active) | 10.7 (active) |
| CALNRRRRREAGNASASA [FS-355] | 12.7 (active) | 12.9 (active) | 8.21 (active) |
| CARDARRLKEAGNASASA [FS-2900] | 0.375 (inactive) | -1.38 (inactive) | -0.471 (inactive) |
| CAVSAEEYVEAGNASASA [HC1203] | -1.9 (inactive) | 0.0508 (inactive) | 0.782 (inactive) |
| CARFYRSRKKAGNASASA [FS-1707] | 0.676 (inactive) | 1.31 | 0.114 (inactive) |
| CAVFARHLREAGNASASA [FS-921] | 5.03 (active) | 6.28 (active) | 4.54 (active) |
| CARRNRRRREAGNASASA [FS-494] | 12 (active) | 13.6 (active) | 9.7 (active) |
| CACCTTPCSGAGNASASA [HC1960] | -1.19 (inactive) | -0.424 (inactive) | -0.858 (inactive) |
| CAWCLWWLQYAGNASASA [HC581] | -0.105 (inactive) | -0.224 (inactive) | -0.828 (inactive) |
| CAWFGCTWMNAGNASASA [HC435] | -0.725 (inactive) | 1.68 | 1.37 |
| CATDFDQGWGAGNASASA [HC392] | -0.591 (inactive) | -2.3 (inactive) | -1.94 (inactive) |
| CAGGGGGGGGAGNASASA [NE1] | 1.03 | 0.409 (inactive) | 1.54 |
| CAMSGRRLREAGNASASA [FS-1468] | 3.25 | 3.96 (active) | 3.6 (active) |
| CAEGGRRRREAGNASASA [FS-1318] | 4.58 (active) | 3.64 (active) | 2.94 |
| CAGGGRTRREAGNASASA [FS-427] | 3.88 (active) | 3.57 (active) | 2.42 |
| CAMSGEVPSTAGNASASA [HC1095] | -0.208 (inactive) | -0.846 (inactive) | 0.503 (inactive) |
| CAPPLEGEPGAGNASASA [HC1355] | 0.988 (inactive) | 0.95 (inactive) | 0.522 (inactive) |
| CAGKSVKKRSAGNASASA [FS-161] | 8.72 (active) | 12 (active) | 9.51 (active) |

| Sequence | furin cleavage Z-score (7.5 min) | furin cleavage Z-score (15 min) | furin cleavage Z-score (30 min) |
| --- | --- | --- | --- |
| CAGKSLKKRSAGNASASA [FS-1198] | 10.8 (active) | 8.86 (active) | 8.35 (active) |
| CAPEKGGRKPAGNASASA [HC1445] | 0.667 (inactive) | -1.91 (inactive) | -0.0787 (inactive) |
| CATCRNMWSGAGNASASA [HC1186] | 1.45 | 1.34 | 0.472 (inactive) |
| CAIVVTSTWVAGNASASA [HC2144] | 0.282 (inactive) | -0.196 (inactive) | 0.858 (inactive) |
| CASGSKKKRKAGNASASA [FS-1278] | -1.57 (inactive) | 0.447 (inactive) | 0.492 (inactive) |
| CAIFWRKKRKAGNASASA [FS-337] | 4.37 (active) | 3.52 (active) | 5.53 (active) |
| CALLVRKKRKAGNASASA [FS-824] | 9.19 (active) | 10.5 (active) | 8.06 (active) |
| CAHLVRKKRKAGNASASA [FS-1339] | 10.2 (active) | 11.5 (active) | 10.3 (active) |
| CAATCTANHDAGNASASA [HC1267] | -0.592 (inactive) | 0.126 (inactive) | 0.634 (inactive) |
| CAAVMGSSYGAGNASASA [HC1463] | -0.652 (inactive) | 0.469 (inactive) | -0.776 (inactive) |
| CALVFFCFAWAGNASASA [HC545] | -0.625 (inactive) | -0.493 (inactive) | -2.31 (inactive) |
| CAATVCARAQAGNASASA [HC956] | -0.452 (inactive) | 0.685 (inactive) | -0.234 (inactive) |
| CAKSNRFRRQAGNASASA [FS-453] | 9.35 (active) | 7.39 (active) | 5.76 (active) |
| CAAKRRFRRQAGNASASA [FS-521] | 11.3 (active) | 11.5 (active) | 9.92 (active) |
| CAKNNRGRRQAGNASASA [FS-1018] | 8.48 (active) | 8.87 (active) | 9.25 (active) |
| CARNTNRRPQAGNASASA [HC167] | 0.367 (inactive) | 0.97 (inactive) | -0.345 (inactive) |
| CAKNEVFCVQAGNASASA [HC1441] | -0.977 (inactive) | -0.752 (inactive) | -0.637 (inactive) |
| CAAKRRTRRQAGNASASA [FS-1443] | 9.31 (active) | 8.38 (active) | 7.06 (active) |
| CAKYNRGRRKAGNASASA [FS-1598] | -1.68 (inactive) | 1.26 | 2.34 |
| CAERTTPCSGAGNASASA [HC1973] | -0.657 (inactive) | 0.759 (inactive) | 0.0382 (inactive) |
| CAVVCCFMSYAGNASASA [HC106] | 0.2 (inactive) | -0.139 (inactive) | -1.5 (inactive) |
| CAMEEWSQHLAGNASASA [HC7] | -0.124 (inactive) | 0.451 (inactive) | 0.398 (inactive) |

Source: the supplement of paper PMC3545927
